Results taken from PubChem BioAssay (NCI).
The panel holds about 83,000 compounds, 20% with a hit somewhere; the sample as a whole holds those more often.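 Results are percent growth after 48 hours of single-concentration exposure. 100 means growth as in untreated cells, lower positive values show inhibition; negative values down to -100 show cell death.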 The source made the active and inactive calls.

Test system: CCRF-CEM leukemia
Assay: NCI-60 one-dose screen, 48 h (100 = growth as untreated, 0 = no growth, -100 = all killed)
Conditions: 10 µM
Method: Growth inhibition of the CCRF-CEM human tumor cell line is measured as a screen for anti-cancer activity. Cells are grown in 96 well plates and exposed to the test compound for 48 hours. Compounds are tested at a single concentration, which is 10^-5 M for most compounds. The reported endpoint is percent growth (GI% or GIPRCNT), where numbers from 0 - 100% represent growth inhibition, and numbers from -100% - 0 represent cell death. For example, a value of 40 represents 60% growth inhibition. A value of 0 means no net growth occurred over the course of the experiment. A value of -40 indicates 40% of cells at the beginning of the experiment died by the end of the experiment. A value of -100 means all cells are dead at the end of the experiment.
NCI-60 Human Tumor Cell Lines Screen was performed using the standard one-dose NCI protocol, which is described in more detail at https://dtp.cancer.gov/discovery_development/nci-60/default.htm.
Compounds with GIPRCNT values below 10 were considered active. Activity score was based on GIPRCNT using the following formula: […]
Score is 0 for GIPRCNT values of 100 or above, 50 for GIPRCNT values of 0, and 100 for GIPRCNT values of -100.

| Structure (SMILES) | growth |
| --- | --- |
| O=C(CC(NC(=O)OCc1ccccc1)C(=O)OCc1ccccc1)OCc1ccccc1 (stereo not given) | 47.5% (inactive) |
| O=C(Nc1cccc(-n2cc(-c3ccncc3)c(-c3ccc(O)c(Cl)c3)n2)c1)c1cc(C(F)(F)F)cc(C(F)(F)F)c1 | 29.5% (inactive) |
| CC/C(=C(/c1ccc(OCCN(C)C)cc1)c1ccc(OC(=O)CCCCC(=O)c2c(C)[nH]c(/C=C3\N=C(c4ccc[nH]4)C=C3OC)c2C)cc1)c1ccccc1 | 9.97% (active) |
| CC(C)=CCc1ccc(O)c(=O)cc1C(C)C | 9.68% (active) |
| COc1ccc(-c2nsc3c2NC(=O)CC3c2ccc(F)cc2)cc1 (stereo not given) | 45.3% (inactive) |
| CCCC1(CC(=O)O)OCCc2c1[nH]c1ccccc21 (stereo not given) | 94.1% (inactive) |
| COc1ccc(/C=C/C(=O)Nc2ccc(-c3nc4ccc(F)cc4s3)cc2)cc1 | 81.3% (inactive) |
| COc1ccc(Oc2nc(NC3CCCC3)nc(Sc3ccc(OC)cc3)n2)cc1 | 53.2% (inactive) |
| COc1ccc2c(c1)N(CCO)C1=C(C(=O)OC1)C2c1ccc(OC)c(OC)c1 (stereo not given) | 34.2% (inactive) |
| N#Cc1c(C#N)c(SSc2c(C#N)c(C#N)c(N)n2-c2ccccc2)n(-c2ccccc2)c1N | 126% (inactive) |
| C#Cc1ccc(-n2c(/C=C/c3ccc(O)cc3)nc3ncccc3c2=O)cc1 | 85.7% (inactive) |
| O=C1/C(=C\c2ccc(F)cc2)CN(C(=O)c2ccccc2)C/C1=C\c1ccc(F)cc1 | -12.6% (active) |
| O=C1/C(=C\c2ccccc2)CN(C(=O)c2ccccc2F)C/C1=C\c1ccccc1 | -7.33% (active) |
| c1ccc(CO[C@H]2CO[C@H]3[C@@H]2OC[C@H]3OCc2ccccc2)cc1 | 99.2% (inactive) |
| Oc1[nH]c2ccc(Cl)cc2c1/C=c1/ccc2c(c1)N=C(c1cccs1)N=2 | 31.9% (inactive) |
| Nc1nc(N)c(NC(=O)CNc2ccc(C(=O)O)cc2)c(N)n1 | 98% (inactive) |
| Clc1ccc(Nc2ccnc(NCCNc3ccnc4cc(Cl)ccc34)n2)cc1 | 1.25% (active) |
| N#CCCN(NC(=O)OCc1ccccc1)C(=O)OCc1ccccc1 | 99% (inactive) |
| COc1ccc(-c2cc(-c3ccc(N(C)C)cc3)c(C#N)c(N3CCCC3)n2)cc1 | 79.5% (inactive) |
| COc1cc(-c2cc(/C=C3\C(=O)Nc4ccc(Cl)cc43)[nH]n2)cc(OC)c1OC | 10.7% (inactive) |

| Structure (SMILES) | growth |
| --- | --- |
| CC(C)(Cl)CCC1=C(Cl)C(=O)c2ccccc2C1=O | -33.9% (active) |
| CCC(=O)N1C/C(=C/c2ccc(OC)cc2)C(=O)/C(=C/c2ccc(OC)cc2)C1 | -5.27% (active) |
| FC(F)(F)c1ccc(-c2cnc(-n3cc(COCCN4CCCCC4)nn3)nc2NC2CCCCCC2)cc1 | -5.93% (active) |
| Cc1ccc(C(=O)Nc2cccc(F)c2)cc1NC(=O)C1(c2ncnc3[nH]ccc23)CC1 | 87.9% (inactive) |
| O=C(CCCCC[P+](c1ccccc1)(c1ccccc1)c1ccccc1)NC(COC(=O)C(Cl)Cl)(COC(=O)C(Cl)Cl)COC(=O)C(Cl)Cl | 88.7% (inactive) |
| Nc1c(C(=O)Nc2ccccc2)sc2nc3c(cc12)C(O)CCC3 (stereo not given) | 14.2% (inactive) |
| CCN1CCN(c2nc3ccccc3c3c(=O)c4ccccc4sc23)CC1 | 29.2% (inactive) |
| O=C(Nc1ccc(Cl)c([N+](=O)[O-])c1)Nc1nc2ccccc2s1 | 49.2% (inactive) |
| CC1=C(N2CCOCC2)C(N2CCOCC2)=C(C)C(=O)C1=O | 102% (inactive) |
| COc1cc2cc3c(nc2cc1OC)CCN3Cc1ccc(NC(=O)Nc2ccc(F)cc2F)cc1 | 71.7% (inactive) |
| OCC1OC(n2cnc3c(N/N=C\c4ccccn4)ncnc32)C(O)C1O (stereo not given) | 16.8% (inactive) |
| CCOC(=O)N/N=C\C(C)=N\NC(=O)OCC | 93.6% (inactive) |
| COc1ccc(NC2=NC(C)(CO)CS2)cc1 (stereo not given) | 89.6% (inactive) |
| Cc1cc(N(CCCNc2ccnc3cc(Cl)ccc23)Cc2cccs2)nc(Cl)n1 | 42% (inactive) |
| O=C(Nc1cccc(-n2cc(-c3ccncc3)c(-c3cc(O)cc(Cl)c3)n2)c1)c1cc(C(F)(F)F)cc(C(F)(F)F)c1 | 26.9% (inactive) |
| CCCCCCCCCCCCCCCCN(C(C)c1ccccc1)S(=O)(=O)c1ccc(OC)c(N)c1 (stereo not given) | 97.5% (inactive) |
| Cc1cc2c(C)c3cc(C)c(N)cc3nc2cc1N | 6.08% (active) |
| COc1ccc(-c2nn(-c3cccc(NC(=O)c4ccc5c(c4)OCCO5)c3)cc2-c2ccncc2)cc1Cl | 7.54% (active) |
| Cc1occc1-c1nnc(SCC(=O)c2ccc(NC(=O)CC(C)C)cc2)o1 | 93.4% (inactive) |
| CCN(CC)Cc1cc(Nc2ccnc3cc(Cl)ccc23)ccc1OC | 69.1% (inactive) |
